# Laboratory results: publication doi:10.1101/2025.02.07.636106
# What was measured:
# Laminin subunit gamma-1 = Laminin subunit gamma-1 (UniProt P11047); assay: cross-linking mass spectrometry
# [1] = target: Splicing factor 3A subunit 1 (UniProt Q15459); assay: cross-linking mass spectrometry
# [2] = target: Splicing factor 3B subunit 2 (UniProt Q13435); assay: cross-linking mass spectrometry
# [3] = target: Splicing factor 3B subunit 5 (UniProt Q9BWJ5); assay: cross-linking mass spectrometry
# Splicing factor 45 = Splicing factor 45 (UniProt Q96I25); assay: cross-linking mass spectrometry
# Syntaxin-8 = Syntaxin-8 (UniProt Q9UNK0); assay: cross-linking mass spectrometry
# [4] = target: U1 small nuclear ribonucleoprotein A (UniProt P09012); assay: cross-linking mass spectrometry
# [5] = target: Vacuolar protein sorting-associated protein 16 homolog (UniProt Q9H269); assay: cross-linking mass spectrometry
# [6] = target: Vacuolar protein sorting-associated protein 45 (UniProt Q9NRW7); assay: cross-linking mass spectrometry
# [7] = target: Vesicle transport through interaction with t-SNAREs homolog 1A (UniProt Q96AJ9); assay: cross-linking mass spectrometry
# [8] = target: Metastasis-associated protein MTA2 (UniProt O94776); assay: cross-link between two proteins; cross-linking mass spectrometry
# [9] = target: Methyl-CpG-binding domain protein 2 (UniProt Q9UBB5); assay: as above
# [10] = target: Methyl-CpG-binding domain protein 3 (UniProt O95983); assay: as above
# Plexin-A1 = Plexin-A1 (UniProt Q9UIW2); assay: as above
# [11] = target: Polyadenylate-binding protein 3 (UniProt Q9H361); assay: as above
# [12] = target: Probable serine carboxypeptidase CPVL (UniProt Q9H3G5); assay: as above
# [13] = target: Proteasome subunit beta type-3 (UniProt P49720); assay: as above
# [14] = target: Putative elongation factor 1-alpha-like 3 (UniProt Q5VTE0); assay: as above
# [15] = target: Putative heat shock protein HSP 90-alpha A4 (UniProt Q58FG1); assay: as above
# RNA-binding protein Raly = RNA-binding protein Raly (UniProt Q9UKM9); assay: as above
# [16] = target: SIR2 antiphage-like protein 2 (UniProt Q9NWS6); assay: as above
# [17] = target: Serine palmitoyltransferase 2 (UniProt O15270); assay: as above
# [18] = target: Serine/threonine-protein kinase MARK2 (UniProt Q7KZI7); assay: as above
# [19] = target: Splicing factor 3B subunit 2 (UniProt Q13435); assay: as above
# [20] = target: Structural maintenance of chromosomes protein 3 (UniProt Q9UQE7); assay: as above
# [21] = target: Succinate dehydrogenase [ubiquinone] flavoprotein subunit, mitochondrial (UniProt P31040); assay: as above
# THO complex subunit 2 = THO complex subunit 2 (UniProt Q8NI27); assay: as above
# THO complex subunit 3 = THO complex subunit 3 (UniProt Q96J01); assay: as above
# [22] = target: Transcriptional repressor p66-beta (UniProt Q8WXI9); assay: as above
# [23] = target: Transforming protein RhoA (UniProt P61586); assay: as above
# [24] = target: V-type proton ATPase subunit D (UniProt Q9Y5K8); assay: as above
# Sequence of V-type proton ATPase subunit D (Q9Y5K8 whole entry): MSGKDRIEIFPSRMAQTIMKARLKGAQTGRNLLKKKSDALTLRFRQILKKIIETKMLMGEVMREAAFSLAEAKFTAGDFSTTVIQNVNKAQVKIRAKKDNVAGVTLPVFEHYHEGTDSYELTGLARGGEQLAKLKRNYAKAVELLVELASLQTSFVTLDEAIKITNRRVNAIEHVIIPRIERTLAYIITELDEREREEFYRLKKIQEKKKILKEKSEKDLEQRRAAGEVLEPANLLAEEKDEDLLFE
# Sequence of Vesicle transport through interaction with t-SNAREs homolog 1A (Q96AJ9 whole entry): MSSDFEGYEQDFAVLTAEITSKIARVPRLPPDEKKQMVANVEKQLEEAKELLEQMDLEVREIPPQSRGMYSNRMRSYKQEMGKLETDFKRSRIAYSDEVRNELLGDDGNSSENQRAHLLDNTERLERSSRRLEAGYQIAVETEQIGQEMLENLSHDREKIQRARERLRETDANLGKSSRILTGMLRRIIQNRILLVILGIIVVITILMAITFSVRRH
# Sequence of Transforming protein RhoA (P61586 whole entry): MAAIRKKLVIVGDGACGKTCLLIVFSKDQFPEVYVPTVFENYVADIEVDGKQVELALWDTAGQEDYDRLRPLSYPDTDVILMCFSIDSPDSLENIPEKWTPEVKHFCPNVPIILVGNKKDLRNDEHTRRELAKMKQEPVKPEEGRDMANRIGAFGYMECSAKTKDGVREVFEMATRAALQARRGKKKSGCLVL
# Sequence of Transcriptional repressor p66-beta (Q8WXI9 whole entry): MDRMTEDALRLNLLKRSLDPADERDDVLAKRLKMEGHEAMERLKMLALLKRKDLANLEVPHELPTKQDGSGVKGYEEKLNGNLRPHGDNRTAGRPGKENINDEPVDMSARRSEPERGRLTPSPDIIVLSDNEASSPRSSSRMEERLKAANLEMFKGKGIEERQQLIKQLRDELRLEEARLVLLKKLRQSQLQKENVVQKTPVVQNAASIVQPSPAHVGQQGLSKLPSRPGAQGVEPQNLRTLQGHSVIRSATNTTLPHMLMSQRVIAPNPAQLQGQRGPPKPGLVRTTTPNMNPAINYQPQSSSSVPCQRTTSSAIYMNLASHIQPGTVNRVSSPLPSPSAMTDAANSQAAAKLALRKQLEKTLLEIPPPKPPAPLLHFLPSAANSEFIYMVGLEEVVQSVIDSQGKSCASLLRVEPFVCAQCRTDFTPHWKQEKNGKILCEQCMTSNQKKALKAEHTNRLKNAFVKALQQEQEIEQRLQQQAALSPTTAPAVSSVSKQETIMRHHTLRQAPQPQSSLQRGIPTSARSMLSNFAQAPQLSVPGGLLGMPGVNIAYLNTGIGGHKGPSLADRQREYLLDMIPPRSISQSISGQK
# Sequence of Laminin subunit gamma-1 (P11047 whole entry): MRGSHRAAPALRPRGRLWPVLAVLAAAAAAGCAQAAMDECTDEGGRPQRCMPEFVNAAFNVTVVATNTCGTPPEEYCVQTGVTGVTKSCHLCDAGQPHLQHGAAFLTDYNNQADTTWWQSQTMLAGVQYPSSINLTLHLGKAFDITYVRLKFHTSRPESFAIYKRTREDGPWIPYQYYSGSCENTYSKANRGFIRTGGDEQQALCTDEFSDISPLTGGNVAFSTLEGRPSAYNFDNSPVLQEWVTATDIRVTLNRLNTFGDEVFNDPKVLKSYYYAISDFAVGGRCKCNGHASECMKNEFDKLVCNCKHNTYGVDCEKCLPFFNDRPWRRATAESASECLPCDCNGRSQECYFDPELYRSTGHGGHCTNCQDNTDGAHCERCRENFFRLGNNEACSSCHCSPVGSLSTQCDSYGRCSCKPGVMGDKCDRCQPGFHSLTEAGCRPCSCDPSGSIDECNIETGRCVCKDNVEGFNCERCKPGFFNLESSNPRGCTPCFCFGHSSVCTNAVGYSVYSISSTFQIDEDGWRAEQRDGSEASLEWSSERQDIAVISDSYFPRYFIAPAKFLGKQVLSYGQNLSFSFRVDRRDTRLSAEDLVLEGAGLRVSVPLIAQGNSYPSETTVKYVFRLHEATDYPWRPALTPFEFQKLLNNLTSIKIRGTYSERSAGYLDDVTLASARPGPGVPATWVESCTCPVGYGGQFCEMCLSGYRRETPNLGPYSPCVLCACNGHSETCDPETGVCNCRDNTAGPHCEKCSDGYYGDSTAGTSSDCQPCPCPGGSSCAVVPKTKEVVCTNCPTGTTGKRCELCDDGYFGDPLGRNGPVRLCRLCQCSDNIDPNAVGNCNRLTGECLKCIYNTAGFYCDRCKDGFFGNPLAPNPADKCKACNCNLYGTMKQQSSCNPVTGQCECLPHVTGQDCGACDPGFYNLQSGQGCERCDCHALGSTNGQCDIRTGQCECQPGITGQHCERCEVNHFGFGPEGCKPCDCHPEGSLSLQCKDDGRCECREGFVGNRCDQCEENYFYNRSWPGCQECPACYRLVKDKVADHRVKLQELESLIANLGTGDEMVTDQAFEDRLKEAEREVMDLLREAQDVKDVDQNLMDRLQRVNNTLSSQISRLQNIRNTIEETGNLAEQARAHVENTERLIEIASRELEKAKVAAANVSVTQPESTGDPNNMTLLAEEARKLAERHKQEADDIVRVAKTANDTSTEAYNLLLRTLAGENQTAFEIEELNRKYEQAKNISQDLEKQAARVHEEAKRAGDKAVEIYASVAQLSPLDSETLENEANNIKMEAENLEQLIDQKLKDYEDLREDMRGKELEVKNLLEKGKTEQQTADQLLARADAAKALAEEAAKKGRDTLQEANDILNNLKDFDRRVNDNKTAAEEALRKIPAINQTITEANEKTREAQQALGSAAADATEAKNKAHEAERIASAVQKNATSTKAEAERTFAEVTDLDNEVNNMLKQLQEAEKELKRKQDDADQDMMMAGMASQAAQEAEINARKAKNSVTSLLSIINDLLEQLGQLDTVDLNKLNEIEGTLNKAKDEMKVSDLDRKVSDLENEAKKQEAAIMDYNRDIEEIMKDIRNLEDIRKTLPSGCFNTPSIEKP
# Sequence of Vacuolar protein sorting-associated protein 16 homolog (Q9H269 whole entry): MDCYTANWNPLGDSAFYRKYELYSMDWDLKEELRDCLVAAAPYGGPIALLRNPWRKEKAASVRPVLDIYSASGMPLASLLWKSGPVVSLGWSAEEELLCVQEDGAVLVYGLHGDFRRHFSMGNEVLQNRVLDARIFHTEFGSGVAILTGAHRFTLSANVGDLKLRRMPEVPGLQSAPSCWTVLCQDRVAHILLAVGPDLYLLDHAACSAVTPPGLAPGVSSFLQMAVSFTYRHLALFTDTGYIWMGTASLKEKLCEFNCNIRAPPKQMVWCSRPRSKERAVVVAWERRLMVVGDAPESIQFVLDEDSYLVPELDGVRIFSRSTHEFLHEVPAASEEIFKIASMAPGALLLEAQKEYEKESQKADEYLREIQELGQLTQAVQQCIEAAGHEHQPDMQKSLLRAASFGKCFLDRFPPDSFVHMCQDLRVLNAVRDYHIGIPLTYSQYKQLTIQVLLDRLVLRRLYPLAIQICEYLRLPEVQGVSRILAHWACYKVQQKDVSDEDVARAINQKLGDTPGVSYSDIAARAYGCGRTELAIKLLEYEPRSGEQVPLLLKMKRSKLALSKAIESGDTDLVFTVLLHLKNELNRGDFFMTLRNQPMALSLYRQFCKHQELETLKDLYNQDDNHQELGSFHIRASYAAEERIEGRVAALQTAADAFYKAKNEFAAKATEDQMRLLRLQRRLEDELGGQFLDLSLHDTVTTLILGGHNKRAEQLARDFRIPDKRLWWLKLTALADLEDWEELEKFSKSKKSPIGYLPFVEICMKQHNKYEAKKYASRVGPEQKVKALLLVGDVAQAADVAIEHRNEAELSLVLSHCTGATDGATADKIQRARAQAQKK
# Sequence of RNA-binding protein Raly (Q9UKM9 whole entry): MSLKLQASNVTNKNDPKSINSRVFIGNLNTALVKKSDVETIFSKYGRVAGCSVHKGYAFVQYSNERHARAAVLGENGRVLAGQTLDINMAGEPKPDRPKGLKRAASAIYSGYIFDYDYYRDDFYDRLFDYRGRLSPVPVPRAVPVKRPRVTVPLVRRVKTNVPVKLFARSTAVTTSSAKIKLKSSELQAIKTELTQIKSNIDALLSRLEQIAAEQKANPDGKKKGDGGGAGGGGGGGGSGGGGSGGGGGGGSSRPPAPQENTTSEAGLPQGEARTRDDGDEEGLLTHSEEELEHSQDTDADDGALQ
# Sequence of MAP/microtubule affinity-regulating kinase 3, P27448 (P27448 whole entry): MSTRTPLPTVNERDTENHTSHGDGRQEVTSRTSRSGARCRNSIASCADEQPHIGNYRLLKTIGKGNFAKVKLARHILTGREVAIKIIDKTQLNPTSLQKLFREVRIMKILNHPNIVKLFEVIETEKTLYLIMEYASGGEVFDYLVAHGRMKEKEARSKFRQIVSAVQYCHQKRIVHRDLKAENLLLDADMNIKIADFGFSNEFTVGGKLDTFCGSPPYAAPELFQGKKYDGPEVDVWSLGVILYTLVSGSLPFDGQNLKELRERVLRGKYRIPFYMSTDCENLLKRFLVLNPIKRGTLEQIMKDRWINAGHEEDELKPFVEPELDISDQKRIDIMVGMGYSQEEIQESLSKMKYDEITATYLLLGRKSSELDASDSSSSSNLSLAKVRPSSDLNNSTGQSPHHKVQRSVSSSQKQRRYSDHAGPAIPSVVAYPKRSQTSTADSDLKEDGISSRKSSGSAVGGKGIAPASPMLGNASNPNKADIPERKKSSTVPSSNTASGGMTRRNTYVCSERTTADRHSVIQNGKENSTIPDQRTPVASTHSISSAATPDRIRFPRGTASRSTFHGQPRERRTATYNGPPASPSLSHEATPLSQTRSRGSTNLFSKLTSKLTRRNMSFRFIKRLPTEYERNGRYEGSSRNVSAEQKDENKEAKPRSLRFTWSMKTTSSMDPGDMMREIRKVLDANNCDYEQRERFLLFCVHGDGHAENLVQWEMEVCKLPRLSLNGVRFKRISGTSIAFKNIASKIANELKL
# Sequence of Proteasome subunit beta type-3 (P49720 whole entry): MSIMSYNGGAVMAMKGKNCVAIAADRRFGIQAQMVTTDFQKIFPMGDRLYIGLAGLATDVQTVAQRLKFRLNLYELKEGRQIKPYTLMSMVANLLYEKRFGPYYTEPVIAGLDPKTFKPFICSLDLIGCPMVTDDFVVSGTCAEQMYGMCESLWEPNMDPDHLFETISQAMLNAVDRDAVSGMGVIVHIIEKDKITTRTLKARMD
substance,measurement,setting,value
"Laminin subunit beta-1, P07942",listed as a hit,Laminin subunit gamma-1,yes
"Splicing factor 3A subunit 2, Q15428",listed as a hit,[1],yes
"U2 small nuclear ribonucleoprotein A', P09661",listed as a hit,[2],yes
"Splicing factor 3B subunit 3, Q15393",listed as a hit,[3],yes
"U2 snRNP-associated SURP motif-containing protein, O15042",listed as a hit,Splicing factor 45,yes
"Vesicle transport through interaction with t-SNAREs homolog 1B, Q9UEU0",listed as a hit,Syntaxin-8,yes
"U2 small nuclear ribonucleoprotein B'', P08579",listed as a hit,[4],yes
"Vacuolar protein sorting-associated protein 33A, Q96AX1",listed as a hit,[5],yes
"Syntaxin-16, O14662",listed as a hit,[6],yes
same,listed as a hit,[7],yes
"Alpha-soluble NSF attachment protein, P54920",listed as a hit,[7],yes
"U3 small nucleolar RNA-interacting protein 2, O43818",listed as a hit,[8],yes
"Metastasis-associated protein MTA2, O94776",listed as a hit,[9],yes
same,listed as a hit,[10],yes
"Coiled-coil domain-containing protein 7, Q96M83",listed as a hit,Plexin-A1,yes
"Polyadenylate-binding protein 4, Q13310",listed as a hit,[11],yes
"Protein ZBED11, P0CF97",listed as a hit,[12],yes
"Proteasome subunit beta type-5, P28074",listed as a hit,[13],yes
"Elongation factor 1-beta, P24534",listed as a hit,[14],yes
"Putative heat shock protein HSP 90-beta 2, Q58FF8",listed as a hit,[15],yes
"RNA-binding Raly-like protein, Q86SE5",listed as a hit,RNA-binding protein Raly,yes
"Protein disulfide-isomerase, P07237",listed as a hit,[16],yes
"Serine palmitoyltransferase 1, O15269",listed as a hit,[17],yes
"MAP/microtubule affinity-regulating kinase 3, P27448",listed as a hit,[18],yes
"Microtubule-associated protein 1B, P46821",listed as a hit,[19],yes
"Titin, Q8WZ42",listed as a hit,[20],yes
"Homeobox protein Hox-B3, P14651",listed as a hit,[21],yes
"Flotillin-2, Q14254",listed as a hit,THO complex subunit 2,yes
"THO complex subunit 5, Q13769",listed as a hit,THO complex subunit 3,yes
"Interferon-inducible double-stranded RNA-dependent protein kinase activator A, O75569",listed as a hit,[22],yes
"Rho-related GTP-binding protein RhoC, P08134",listed as a hit,[23],yes
"Frizzled-9, O00144",listed as a hit,[24],yes
